Source: PubChem BioAssay (NCI)
The panel holds about 83,000 compounds, 20% with a hit somewhere; the sample as a whole holds those more often.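 Interpretation: 100, growth as untreated; towards 0, rising growth inhibition; 0, no net growth; 0 to -100, cell death. Compounds scoring below 10 were considered active.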 Unmarked numbers belong to inactive results. Active and inactive are the calls of the source.

What was measured:
Assay in all cases: NCI-60 one-dose screen, 48 h (100 = growth as untreated, 0 = no growth, -100 = all killed)
Settings in all cases: 10 µM unless noted
[1] = test system: NCI-H23 lung
[2] = test system: NCI-H226 lung
[3] = test system: NCI-H322M lung
[4] = test system: HOP-62 NSCLC
[5] = test system: NCI-H460 lung
[6] = test system: HOP-92 NSCLC
[7] = test system: NCI-H522 lung
[8] = test system: A549/ATCC NSCLC
[9] = test system: 786-0 renal
[10] = test system: COLO 205 colon
[11] = test system: DU-145 prostate
[12] = test system: K-562 leukemia
[13] = test system: MALME-3M melanoma
[14] = test system: MDA-MB-231 breast
[15] = test system: RXF 393 renal
[16] = test system: SF-268 CNS
[17] = test system: SF-295 CNS
[18] = test system: SF-539 CNS
[19] = test system: UACC-257 melanoma
[20] = test system: M14 melanoma

| SMILES | growth [1] | growth [2] | growth [3] | growth [4] | growth [5] | growth [6] | growth [7] | growth [8] | growth [9] | growth [10] | growth [11] | growth [12] | growth [13] | growth [14] | growth [15] | growth [16] | growth [17] | growth [18] | growth [19] | growth [20] |
| --- | --- | --- | --- | --- | --- | --- | --- | --- | --- | --- | --- | --- | --- | --- | --- | --- | --- | --- | --- | --- |
| CCC(C)(C)c1ccc(OCCCCN2CCN(c3ccncc3)CC2)cc1 | 22.1% | 39.8% | 83.9% | 37.4% | 24.9% | 3.82% (active) | 36% | 47.4% | -56.4% (active) | -81.9% (active) | 60.8% | -1.88% (active) | -85% (active) | -30.9% (active) | -7.66% (active) | 66.7% | -35.6% (active) | -36% (active) | 37.5% | -56.6% (active) |
| COc1cccc(COc2ccc(NC(=O)Nc3ccc(Cl)c(C(F)(F)F)c3)cc2)c1 | 21.1% | 43.2% | 16.3% | 34.3% | 17.5% | 6.12% (active) | 22.1% | 16% | 34.5% | 46.2% | 44.6% | 27.1% | 1.5% (active) | 52% | 51.7% | 71.1% | 19.7% | 49.6% | 60.9% | 62.6% |
| CCOP(=O)(OCCCl)c1nc(-c2ccc(C)cc2)oc1NCc1ccccc1 (stereo not given) | 75.3% | 88% | 84.6% | 93.9% | 73.2% | 75.5% | 69.1% | 66.5% | 81.9% | 83.5% | 96% | 50.3% | 102% | 65.1% | 84.4% | 73.7% | 79.9% | 87.2% | 92.6% | 86.3% |
| CCCSc1nc(NCCc2c[nH]c3ccccc23)c(C#N)c(-c2ccc(F)cc2)n1 | 80.6% | 32.5% | 82.9% | 40.4% | 14.1% | 52.1% | 61.3% | 58.6% | 62.4% | 44% | 63.7% | 27.7% | 75.4% | 29.2% | 24.8% | 53.8% | 41.2% | 44.7% | 74.6% | 75.5% |
| CN1CCN(/C(=N\c2sc(-c3ccccc3)nc2-c2ccccc2)c2ccccc2)CC1 | 104% | 96.4% | 82.8% | 97.1% | 42.6% | 80.2% | 87.3% | 76.9% | 78.7% | 42% | 92.3% | 17.8% | 77.9% | 77.9% | 76.1% | 91.5% | 87.6% | 76% | 77.4% | 76.8% |
| CCOc1ccc(C(=O)NC(=S)Nc2ccc(S(N)(=O)=O)cc2)cc1 | 97.5% [100 µM] | 97.1% [100 µM] | 101% [100 µM] | 102% [100 µM] | 102% [100 µM] | 87.9% [100 µM] | 77.5% [100 µM] | 101% [100 µM] | 99% [100 µM] | 119% [100 µM] | 105% [100 µM] | 98.1% [100 µM] | 87.6% [100 µM] | 102% [100 µM] | 102% [100 µM] | 102% [100 µM] | 104% [100 µM] | 91.7% [100 µM] | 90.6% [100 µM] | 102% [100 µM] |
| COCOc1ccc2c(=O)c(C)c(C(=O)N[C@@H](Cc3ccccc3)C(O)C(=O)NCCc3ccc(OC)cc3)oc2c1 (stereo not given in full) | 109% | 110% | 103% | 106% | 133% | 117% | 98.4% | 100% | 106% | 139% | 106% | 84.1% | 111% | 99% | 99.1% | 120% | 107% | 109% | 116% | 118% |
| CN(C)CCOc1ccc(C(=O)C2[C@H](c3ccc(Cl)cc3)[C@@H](c3ccccc3)NC23C(=O)Nc2ccc(Br)cc23)cc1 (stereo not given in full) | -2.68% (active) | 43.7% | 53.7% | 75.9% | -78.1% (active) | 23.5% | -2.86% (active) | 4.59% (active) | -72.5% (active) | -69% (active) | 14.3% | -32.3% (active) | -50.2% (active) | -20.5% (active) | -0.638% (active) | 41.8% | -53.4% (active) | 13% | 53.8% | -71.5% (active) |
| O=C1/C(=C/C2=Cc3ccccc3OC2)SC(=S)N1c1ccccc1F | 103% | 101% | 105% | 101% | 121% | 61.6% | 92.6% | 96.7% | 87.4% | 116% | 108% | 92.4% | 96.2% | 97.2% | 109% | 122% | 96.9% | 97.6% | 107% | 93.3% |
| Cn1cc(NC(=O)c2cc(NC(=O)c3ccc(/C=C/c4ccccc4)cc3)cn2C)cc1C(=O)NCCCN1CCOCC1 | 66.7% | 77.4% | 69.9% | 90.9% | -51.6% (active) | -18% (active) | 17.6% | 26.9% | 27.9% | -78.6% (active) | 44.4% | -41.3% (active) | -83.3% (active) | -19.9% (active) | -3.75% (active) | 58.6% | -80.5% (active) | -98.2% (active) | 77.9% | -84% (active) |
| CC(=O)Oc1ccc(/C=C/C(=O)N[C@@H](Cc2ccccc2)C(O)C(=O)NCc2ccccc2)cc1OC(C)=O (stereo not given in full) | 93.3% | 102% | 83.4% | 95.2% | 56% | 90% | 17.2% | 87.7% | 81.6% | 91.1% | 90.5% | 77.1% | 87.4% | 72.7% | 104% | 68% | 100% | 71.2% | 90.8% | 85.3% |
| CC(/C=C1\SC(=S)N(CCCC(=O)NC(CC(C)C)C(=O)O)C1=O)=C\c1ccccc1 (stereo not given) | 96.5% | 91.1% | 92.8% | 110% | 99.8% | 7.81% (active) | 84.2% | 89.8% | 93.4% | 124% | 98.7% | 82.8% | 104% | 99.8% | 96.2% | 100% | 97.4% | 96% | 104% | 78.6% |
| CC(C)c1sc(NC(=O)c2cc(NC(=O)c3cc(NC(=O)c4nccn4C)cn3C)cn2C)nc1C(=O)NCCCN(C)C | 75.3% | 71.2% | 95.6% | 80.1% | 118% | -0.363% (active) | 38.3% | 106% | 104% | 69.1% | 91.7% | 30.8% | 65% | 85.5% | 76.6% | 57.9% | 100% | 76.9% | 82.3% | 94.3% |
| COc1ccc2[nH]cc(-c3nc(N)nnc3-c3cn(C)c4ncccc34)c2c1 | 69.9% | 66.4% | 69.6% | 62.4% | 25% | 81.2% | 34.3% | 51.2% | 64.2% | 44.5% | 83.9% | 21.6% | 37.6% | 43.4% | 81.5% | 75.8% | 39.9% | 50.2% | 72.9% | 33.2% |
| Cn1cc(-c2nc(N)nnc2-c2c[nH]c3ccc(Br)cc23)c2cccnc21 | 65.5% | 87.1% | 63.3% | 53.2% | 32.8% | 94.1% | 31.8% | 56.7% | 37.1% | 44.5% | 59.7% | 24.5% | 57% | 63.1% | 63.9% | 66.7% | 18.1% | 20.1% | 81.3% | 33.9% |
